In PubChem BioAssay:
Calls of active or inactive are those of the source.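 The calls were made as follows, unless noted: active = fluorescence slope higher than the sample average by over 3 SD (cut at about -0.22 in these data, passing the limit was not always enough); inactive = the rest.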

Tests used:
[1] = inhibitors of TNFa-induced NFkB p65 translocation, primary screen, imaging, HUVEC, MLSMR starter and 10KST1 sets (AID 438;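 active = inhibition above 20% together with a positive visual image hit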;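 also: compound added about 3h40 before a 20 min TNFalpha stimulation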;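 as to inhibition: signal is the nuclear over cytoplasmic p65 intensity ratio per well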); conditions: HUVEC TNFa-induced p65 nuclear translocation; cell count: measured here: nuclei count (cytotoxicity indicator), at 2.08 µM; inhibition: at 2 µM, stronger effect = higher value, 0% TNFa-plus-vehicle, 100% no-TNFa wells
[2] = inhibitors of mutant huntingtin aggregation, primary screen, imaging, exon1htt(103Q)mCFP cells, high-content imaging (AID 483;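 active = visual image review flags a hit and inhibition of aggregation exceeds 20%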;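 also: compound exposure lasted 3 days before fixation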;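 as to nuclei count: percent of the per-plate median nuclei count of sample wells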); conditions: exon1htt(103Q)mCFP cell line, aggregate imaging, at 2 µM; inhibition of aggregation: stronger effect = higher value; nuclei count: measured here: cell count, toxicity
[3] = inhibitors of E-selectin induction by TNFa, primary screen, imaging, HUVEC, immunofluorescence, MLSMR starter and 10KST1 sets (AID 487;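 active = visually confirmed hit in the image check and inhibition above 20%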;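 as to inhibition: signal is fraction of cell area covered by stained E-selectin grains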;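 as to nuclei count: 100% = median nuclei count of all wells on the same plate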); conditions: HUVEC TNFalpha-induced E-selectin immunofluorescence imaging, at 2 µM; inhibition: stronger effect = higher value; nuclei count: measured here: cell number, toxicity
[4] = target: Voltage-gated potassium channel subunit beta-2 (Rattus norvegicus) (UniProt P62483); experiment: KvBeta enzyme negative modulators, primary screen, biochemical, NADPH fluorescence (AID 622); conditions: recombinant KvBeta, 4-cyanobenzaldehyde reduction, at 10 µM, stronger effect = higher value;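 also: slope of raw intensity against log time taken from 70 to 1610 s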
Voltage-gated potassium channel subunit beta-2 (Rattus norvegicus), sequence (P62483 whole entry, looked up): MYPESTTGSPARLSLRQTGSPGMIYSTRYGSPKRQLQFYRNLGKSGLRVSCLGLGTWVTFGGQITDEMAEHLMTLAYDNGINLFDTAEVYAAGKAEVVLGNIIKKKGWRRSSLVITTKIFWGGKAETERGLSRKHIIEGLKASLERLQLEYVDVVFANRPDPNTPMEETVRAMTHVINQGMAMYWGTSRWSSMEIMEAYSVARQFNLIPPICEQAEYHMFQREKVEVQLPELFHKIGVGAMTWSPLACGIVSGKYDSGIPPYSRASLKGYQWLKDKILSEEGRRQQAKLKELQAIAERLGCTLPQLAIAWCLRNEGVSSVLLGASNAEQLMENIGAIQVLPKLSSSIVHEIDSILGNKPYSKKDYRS

[5] = target: Voltage-gated potassium channel subunit beta-2 (Rattus norvegicus) (UniProt P62483); experiment: KvBeta positive modulators, primary screen, biochemical, NADPH fluorescence (AID 623;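 active = NADPH fluorescence slope more negative than the mean of all samples by about 3 SD, 99.7% confidence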;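 also: fluorescence intensity change per second fitted from 20 to 320 s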); conditions: Recombinant KvBeta, NADPH fluorescence decrease slope, 10 min; at 10 µM; stronger effect = lower value
[6] = target: Alpha-2C adrenergic receptor (Homo sapiens) (UniProt P18825); experiment: modulators of alpha2C/GIRK thallium flux, primary screen, cell-based, HEK293 alpha2C/GIRK1/2 (AID 624;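 active = fluorescence slope after compound addition differing from the mean of all screened samples at 99.7% confidence, in either direction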;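 also: slope of fluorescence ratio to pre-addition baseline per second over 15 to 24 s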); conditions: thallium flux BTC fluorescence, at 10 µM, actives lie on both sides
Alpha-2C adrenergic receptor (Homo sapiens), sequence (P18825 whole entry, looked up): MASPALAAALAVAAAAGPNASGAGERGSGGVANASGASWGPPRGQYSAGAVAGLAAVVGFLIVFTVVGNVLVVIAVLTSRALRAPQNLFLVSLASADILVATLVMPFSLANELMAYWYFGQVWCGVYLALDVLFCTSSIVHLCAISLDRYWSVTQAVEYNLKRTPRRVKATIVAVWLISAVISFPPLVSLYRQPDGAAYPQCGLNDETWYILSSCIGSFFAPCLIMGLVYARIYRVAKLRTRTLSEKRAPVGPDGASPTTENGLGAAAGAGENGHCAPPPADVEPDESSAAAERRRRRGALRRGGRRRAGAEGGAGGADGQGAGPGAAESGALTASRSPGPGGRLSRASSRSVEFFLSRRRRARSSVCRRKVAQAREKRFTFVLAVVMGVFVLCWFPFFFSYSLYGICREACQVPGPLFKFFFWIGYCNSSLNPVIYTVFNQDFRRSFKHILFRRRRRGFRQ

[7] = inhibitors of Sendai virus-induced IRF3 signaling, primary screen, TLR/RLR signaling modifier project, cell-based, Sendai virus stimulus, luciferase, 10K MLSCN set (AID 602276;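 active = inhibition at or above 50% at 10 µM; inactive = inhibition below 50%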;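 also: firefly luciferase from ISG56 promoter only with Renilla not read in this screen; 0% = Sendai virus plus DMSO and 100% = medium plus DMSO without virus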); conditions: HEK293 RL24 IRF3 luciferase reporter, at 10 µM, stronger effect = higher value
[8] = inhibitors of poly I:C-induced TLR3 signaling, primary screen, cell-based, poly I:C stimulus, luciferase, 10K MLSCN set (AID 602277;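 active = inhibition of the reporter signal at or above 50%; inactive = inhibition below 50%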); conditions: HEK293-TLR3 RL24 IRF3 luciferase reporter, at 10 µM, stronger effect = higher value

Row | SMILES | cell count [1] | inhibition [1] | inhibition of aggregation [2] | nuclei count [2] [%] | inhibition [3] | nuclei count [3] [%] | fluorescence slope [4] | NADPH fluorescence slope [5] | slope [6] | inhibition [7] | inhibition [8]
1 | CCC(=O)c1cc(F)c(N2CCN(C(=O)c3ccco3)CC2)cc1C | 611 | -1.3% (inactive) | -12.2% (inactive) | 128 | -10.1% (inactive) | 104 | -0.519 (inactive) | -4.1e-05 (inactive) | 0.00579 (inactive) | 1.51% (inactive) | -21.1% (inactive)
2 | CC(C)COC(=O)C(C#N)c1nc2ccccc2nc1N1CCN(Cc2ccccc2)CC1 (centres undefined) | 296 | 4.2% (inactive) | 3.4% (inactive) | 91.2 | 17.8% (inactive) | 87 | -0.425 (inactive) | 8.1e-06 (inactive) | 0.00589 (inactive) | 14.6% (inactive) | 7.75% (inactive)
3 | CCCCn1c(SCC(=O)OCC)nc2c1c(=O)[nH]c(=O)n2C | 611 | -0.3% (inactive) | 5.2% (inactive) | 97.5 | 7.7% (inactive) | 84.3 | -0.499 (inactive) | -2.6e-05 (inactive) | 0.00682 (inactive) | 13.7% (inactive) | 21.6% (inactive)
4 | COc1ccc(C(=O)c2coc3ccc(O)c(CN4CCCCC4)c23)cc1 | 828 | -6.8% (inactive) | -9.1% (inactive) | 108 | -25.2% (inactive) | 112 | -0.597 (inactive) | -1.2e-05 (inactive) | 0.00458 (inactive) | -9.24% (inactive) | -15.8% (inactive)
5 | CCOC(=O)N1CCN(Cc2ccccc2F)CC1 | 485 | -3.8% (inactive) | 15.1% (inactive) | 91.4 | -26% (inactive) | 91.5 | -0.581 (inactive) | -2e-05 (inactive) | 0.00418 (inactive) | 12.5% (inactive) | 13.4% (inactive)
6 | COC(=O)c1oc2ccc(Br)cc2c1NC(C)=O | 644 | -0.8% (inactive) | 35.6% (active) | 90.2 | -28.5% (inactive) | 112 | -0.575 (inactive) | -3.5e-05 (inactive) | 0.00664 (inactive) | 16.9% (inactive) | 30.7% (inactive)
7 | Cc1onc(-c2ccccc2)c1C(=O)N1CCN(C(=O)c2ccco2)CC1 | 601 | 2.2% (inactive) | -0.2% (inactive) | 111 | -20.4% (inactive) | 93.8 | -0.5 (inactive) | -4.3e-05 (inactive) | 0.00556 (inactive) | 14.1% (inactive) | 20.5% (inactive)
8 | Cc1ccc(S(=O)(=O)N2CCN(C(=O)c3cc(=O)[nH]c4ccccc34)CC2)c(C)c1 | 539 | -11.9% (inactive) | -23.6% (inactive) | 100 | 5.3% (inactive) | 162 | -0.5 (inactive) | -2.6e-05 (inactive) | 0.00525 (inactive) | 17.3% (inactive) | 31% (inactive)
9 | O=C(O)CSC1CC(=O)N(c2ccc(Cl)c(Cl)c2)C1=O (centres undefined) | 754 | -2.8% (inactive) | 11.7% (inactive) | 88.4 | 4.8% (inactive) | 114 | -0.304 (inactive) | -5.1e-05 (inactive) | 0.00566 (inactive) | 3.92% (inactive) | 8.23% (inactive)
10 | COC(=O)Cn1c2ccccc2c2nc(C)sc21 | 350 | 11.4% (inactive) | -14.3% (inactive) | 106 | -59.3% (inactive) | 125 | -0.439 (inactive) | 7e-06 (inactive) | 0.00472 (inactive) | -14.8% (inactive) | -8.31% (inactive)
11 | COC(=O)[C@H](CCSC)NC(=O)Nc1cc(C)ccc1C | 476 | -7.4% (inactive) | 7.6% (inactive) | 90.6 | -5.7% (inactive) | 86.5 | -0.616 (inactive) | -3.2e-05 (inactive) | 0.00712 (inactive) | 11.7% (inactive) | 31% (inactive)
12 | CCOCCn1c(CN2CCN(c3cccc(Cl)c3)CC2)nc2c1c(=O)n(C)c(=O)n2C | 743 | -15.7% (inactive) | -5.1% (inactive) | 104 | -20% (inactive) | 103 | -0.592 (inactive) | -4.2e-05 (inactive) | 0.00703 (inactive) | 1.6% (inactive) | 22.6% (inactive)
13 | C=CCn1c(COc2ccc(CC)cc2)nnc1SC/C(O)=C(\C#N)c1nc2ccccc2[nH]1 | 705 | -4.3% (inactive) | 3.6% (inactive) | 101 | -10.1% (inactive) | 108 | -0.379 (inactive) | 8.9e-06 (inactive) | 0.0031 (inactive) | 21.3% (inactive) | 14.4% (inactive)
14 | c1ccc(CCc2nc(-c3cccnc3)no2)cc1 | 647 | 3.1% (inactive) | 5% (inactive) | 93 | -102% (inactive) | 132 | -0.636 (inactive) | 1.1e-05 (inactive) | 0.00345 (inactive) | -30.7% (inactive) | -90.7% (inactive)
